Data reported in PubChem BioAssay (NCI).
This is part of a sample that, as a whole, favours compounds with a hit. Of some 83,000 tested, about 20% had one in any assay.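 Note: values are percent growth. 100 is the growth of untreated cells, values between 100 and 0 indicate rising inhibition; between -100 and 0 indicates cell death.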 Values without a mark were called inactive. Active and inactive are the calls of the source. The calls were made as follows: active = growth percent below 10; inactive = the rest.

Tests used:
Assay in all cases: NCI-60 one-dose screen, 48 h (100 = growth as untreated, 0 = no growth, -100 = all killed)
Details in all cases: 10 µM unless noted
[1] = tested on: NCI-H226 lung
[2] = tested on: NCI-H322M lung
[3] = tested on: HOP-62 NSCLC
[4] = tested on: NCI-H460 lung
[5] = tested on: HOP-92 NSCLC
[6] = tested on: NCI-H522 lung
[7] = tested on: A549/ATCC NSCLC
[8] = tested on: 786-0 renal
[9] = tested on: COLO 205 colon
[10] = tested on: DU-145 prostate

COC(=O)C(Cc1ccccc1)NS(=O)(=O)/N=C1\NC(=O)NC1=C(Cl)Cl (stereo not given)
growth [1]: 107% | growth [2]: 91.4% | growth [3]: 101% | growth [4]: 97.6% | growth [5]: 49.9% | growth [6]: 96.2% | growth [7]: 105% | growth [8]: 77% | growth [9]: 133% | growth [10]: 105%

O=C(N/N=C/c1ccc(Br)s1)c1[nH]c2ccc(Br)cc2c1-c1ccccc1
growth [1]: 52.6% | growth [2]: 48.2% | growth [3]: 46.5% | growth [4]: 3.52% (active) | growth [5]: 46.6% | growth [6]: -38.5% (active) | growth [7]: 28.8% | growth [8]: 11.5% | growth [9]: -44.3% (active) | growth [10]: 18.6%

Nc1cc(-c2c[nH]c3ccc(F)cc23)nc2cc(-c3c[nH]c4ccc(F)cc34)nn12
growth [1]: 97.4% | growth [2]: 94.1% | growth [3]: 101% | growth [4]: 32.2% | growth [5]: 83.5% | growth [6]: 90.3% | growth [7]: 79.5% | growth [8]: 66.3% | growth [9]: 118% | growth [10]: 72.7%

C#Cc1nc(C2=C(C)C(O)CC2)cs1 (stereo not given)
growth [1]: 110% | growth [2]: 111% | growth [3]: 103% | growth [4]: 113% | growth [5]: 115% | growth [6]: 97.2% | growth [7]: 100% | growth [8]: -87.8% (active) | growth [9]: 118% | growth [10]: 110%

C#Cc1nc(C2=C(C)C(=O)/C(=N/OC(C)=O)C2)cs1
growth [1]: 107% | growth [2]: 101% | growth [3]: 88.5% | growth [4]: 98.5% | growth [5]: 50% | growth [6]: 82.6% | growth [7]: 96.3% | growth [8]: -94.5% (active) | growth [9]: 119% | growth [10]: 85.7%

COC(=O)C1CN(S(=O)(=O)/N=C2\NC(=O)NC2=C(Cl)Cl)C1
growth [1]: 106% | growth [2]: 102% | growth [3]: 109% | growth [4]: 108% | growth [5]: 98.9% | growth [6]: 99.1% | growth [7]: 101% | growth [8]: 104% | growth [9]: 124% | growth [10]: 116%

OC1CCN(CCCOc2c3ccccc3nc3c2oc2ccc(Cl)cc23)CC1
growth [1]: 11.1% | growth [2]: -1.27% (active) | growth [3]: 27% | growth [4]: 4.79% (active) | growth [5]: 14% | growth [6]: -51.4% (active) | growth [7]: 1.98% (active) | growth [8]: 11.7% | growth [9]: -13.1% (active) | growth [10]: 5.05% (active)

COc1cc(/C=C/C(=O)c2ccc(Cl)cc2)ccc1Oc1nc(NCCO)nc(N2CCOCC2)n1
growth [1]: 96.5% | growth [2]: 95.8% | growth [3]: 92.7% | growth [4]: 106% | growth [5]: 102% | growth [6]: 96.8% | growth [7]: 103% | growth [8]: 101% | growth [9]: 116% | growth [10]: 107%

NS(=O)(=O)c1ccc(Nc2nc(SCC(=O)c3ccc(Cl)cc3)nc3ccccc23)cc1
growth [1]: 87.1% | growth [2]: 86.5% | growth [3]: 95.3% | growth [4]: 97.1% | growth [5]: 84.4% | growth [6]: 88% | growth [7]: 97.1% | growth [8]: 96% | growth [9]: 107% | growth [10]: 97.1%

COc1ccc(Cc2nn(CC(=O)N/N=C/c3ccc(Cl)cc3)c(=O)c3c(C)noc23)cc1
growth [1]: 69.8% | growth [2]: 94.8% | growth [3]: 70.4% | growth [4]: 64.9% | growth [5]: 89.5% | growth [6]: 74.4% | growth [7]: 46% | growth [8]: 52.6% | growth [9]: 102% | growth [10]: 93%

O=C(N/N=C/c1ccco1)c1[nH]c2ccc(Br)cc2c1-c1ccccc1
growth [1]: 50.1% | growth [2]: 42.1% | growth [3]: 35.4% | growth [4]: 2.19% (active) | growth [5]: 48.7% | growth [6]: -39.7% (active) | growth [7]: 35.4% | growth [8]: 16.4% | growth [9]: -35.2% (active) | growth [10]: 13.4%

N#Cc1c(-c2ccc(Cl)cc2)nc2c(-c3ccccc3)c(Nc3ccccc3)nn2c1N
growth [1]: 41.5% | growth [2]: 64% | growth [3]: 57.5% | growth [4]: -8.88% (active) | growth [5]: 35.2% | growth [6]: 72.3% | growth [7]: 29.5% | growth [8]: 25.1% | growth [9]: 57% | growth [10]: 63.6%

N#Cc1nc(-c2ccccc2)oc1S(N)(=O)=O
growth [1]: 103% | growth [2]: 100% | growth [3]: 111% | growth [4]: 93.3% | growth [5]: 77.3% | growth [6]: -44.5% (active) | growth [7]: 101% | growth [8]: 51.1% | growth [9]: 96.7% | growth [10]: 82.5%

N#Cc1c(-c2ccc(F)cc2)nc2c(C#N)c(Nc3ccccc3)nn2c1N
growth [1]: 112% | growth [2]: 105% | growth [3]: 97.3% | growth [4]: 106% | growth [5]: 92.5% | growth [6]: 97.9% | growth [7]: 101% | growth [8]: 86.9% | growth [9]: 110% | growth [10]: 103%
